Laboratory results reported in PubChem BioAssay (NCATS).
Where “and” joins values, the source holds several entries; their conditions need not be identical. Identical values can stand only once. Inconclusive results are not listed. Calls of active or inactive are those of the source. Unless noted, the call rests on the fitted dose curve; in most records, active means well fitted curve in the direction sought with a large enough effect; inconclusive means small, poorly fitted or top-dose-only effect, or another doubt; inactive means no such curve, though single readings can be large; an effect the other way counts as inactive or inconclusive.

Columns and labels:
[1] = target: Glutaminase kidney isoform, mitochondrial (Homo sapiens) (UniProt O94925); test: qHTS for Inhibitors of Glutaminase (GLS): LOPAC Validation (AID 624146);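 further: glutamate product detected by oxidase and peroxidase coupled Amplex red fluorescence gain; series mostly up to about 46 µM; on the % scale 0 is the no-effect control and ±100 the full control effect; nearly all actives have a fitted effect of over 60% in size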
Sequence of Glutaminase kidney isoform, mitochondrial (Homo sapiens) (O94925 whole entry, looked up, canonical isoform): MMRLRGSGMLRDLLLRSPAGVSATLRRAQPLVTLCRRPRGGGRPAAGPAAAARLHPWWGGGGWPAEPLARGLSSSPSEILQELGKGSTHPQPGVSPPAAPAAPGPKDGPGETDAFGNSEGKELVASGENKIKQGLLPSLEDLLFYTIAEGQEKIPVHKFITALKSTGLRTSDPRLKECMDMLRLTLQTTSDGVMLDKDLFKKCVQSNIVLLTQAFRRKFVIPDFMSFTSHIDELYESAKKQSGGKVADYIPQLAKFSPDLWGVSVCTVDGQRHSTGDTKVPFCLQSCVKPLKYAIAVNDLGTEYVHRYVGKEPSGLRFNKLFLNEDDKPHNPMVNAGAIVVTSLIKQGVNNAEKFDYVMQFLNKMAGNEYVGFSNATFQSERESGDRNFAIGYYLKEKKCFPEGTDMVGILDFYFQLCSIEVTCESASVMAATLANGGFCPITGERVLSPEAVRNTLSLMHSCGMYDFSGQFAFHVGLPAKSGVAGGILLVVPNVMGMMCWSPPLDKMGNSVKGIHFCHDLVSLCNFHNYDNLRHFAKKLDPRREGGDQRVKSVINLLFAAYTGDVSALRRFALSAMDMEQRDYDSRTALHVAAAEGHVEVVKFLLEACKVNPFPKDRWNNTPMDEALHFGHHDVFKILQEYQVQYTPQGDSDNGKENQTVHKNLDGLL
How it was run: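 Assay buffer: 45 mM KH2PO4 pH 8.2, 0.02% Tween-20. hKGA acts on L-glutamine (1 mM solution added); product glutamate is reported by an oxidase/peroxidase Amplex Red coupling, with fluorescence taken at baseline and 30 min.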

[2] = qHTS of Trypanosoma Brucei Inhibitors: LOPAC Validation (AID 624147); further: 0% is about no effect
How it was run: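 Readout: single end-point luminescence (Kinase-Glo Plus, 10 min). Reaction conditions were TbPYK/substrate plus 130 uM ADP, 45 min at RT, pH 7.2 TEA buffer. No-enzyme wells served as controls, and data were normalized before concentration-response fitting.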

[3] = target: Glucagon-like peptide 1 receptor (Homo sapiens) (UniProt P43220); test: qHTS of GLP-1 Receptor Agonists: LOPAC Validation (AID 624148);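 further: 0% is about no effect; higher luminescence signal means agonism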
Sequence of Glucagon-like peptide 1 receptor (Homo sapiens) (P43220 whole entry, looked up): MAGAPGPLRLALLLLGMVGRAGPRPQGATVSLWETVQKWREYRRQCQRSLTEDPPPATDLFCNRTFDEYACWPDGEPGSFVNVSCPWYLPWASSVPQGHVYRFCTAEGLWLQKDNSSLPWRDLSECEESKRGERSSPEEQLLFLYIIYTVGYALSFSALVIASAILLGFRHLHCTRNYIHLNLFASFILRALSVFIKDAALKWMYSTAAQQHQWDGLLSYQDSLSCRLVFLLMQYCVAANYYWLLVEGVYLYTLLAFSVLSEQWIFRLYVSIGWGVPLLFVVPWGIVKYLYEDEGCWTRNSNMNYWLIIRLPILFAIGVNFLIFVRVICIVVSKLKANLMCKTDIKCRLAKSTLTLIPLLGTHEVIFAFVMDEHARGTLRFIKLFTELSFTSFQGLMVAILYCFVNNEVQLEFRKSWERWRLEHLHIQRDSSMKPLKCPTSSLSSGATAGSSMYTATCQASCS
How it was run: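 HEK293 cells stably co-expressing a cAMP-responsive luciferase reporter and a hypersensitive GLP-1R were plated 12 h at 37 °C and exposed to compounds for 4-6 hr at 37 °C, 5% CO2. Luminescence was read 12 min after adding detection reagent.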

[4] = qHTS of Nrf2 Activators: LOPAC Validation (AID 624149); further: 0% is about no effect
How it was run: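 Luminescence read-out of ARE-luciferase activation: AREc32_Fluc cells treated with compounds for 24 hr at 37 deg C, then lysed with Steady-Glo for 30 min at room temperature before reading.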

[5] = HTS Assay for Allosteric Antagonists of the Human D2 Dopamine Receptor: Hit Validation in HTRF (AID 624455);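 further: stable D1 dopamine receptor cell line scored for blocking the D1 response; on the % scale 0 is the no-effect control and ±100 the full control effect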
How it was run: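 First, antagonism was screened by calcium flux in a force-coupled, inducible Hek293 Trex D2 line challenged with EC80 dopamine. Hits then went into an HTRF assay in cells stably expressing D1, testing inhibition of the D1 response.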

[6] = S16 Schwann cell viability assay (CellTiter-Glo assay) (AID 624031);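 further: native untransfected S16 rat Schwann cells; cellular ATP luminescence as a viability measure; series mostly up to about 58 µM; plate controls were DMSO-treated cells for no effect and cell-free wells for full effect; nearly all actives have a fitted effect of over 70% in size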
How it was run: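 Parental S16 cells, 24 h compound, 37 °C. ATP-luminescence viability; DMSO = 0% activity, empty wells as reference; curves classified by fit quality and efficacy.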

[7] = S16 Schwann cell PMP22 intronic element firefly luciferase assay (AID 624032); further: nearly all actives have a fitted effect of over 30% in size; further: potency means the concentration at half of the fitted maximal effect
How it was run: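 Rat S16 Schwann cells stably carrying a PMP22 intronic element-driven Fluc reporter were seeded overnight, then exposed to compounds for 24 h at 37 °C. Luminescence was normalized to PTC124 (positive control) and DMSO (0% activity).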

[8] = S16 Schwann cell PMP22 intronic element beta-lactamase assay (AID 624044; calls by dose curve; further: nearly all actives have a fitted effect of over 15% in size; further: potency means the concentration at half of the fitted maximal effect)
How it was run: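 Rat S16 Schwann cells with beta-Lac driven by a PMP22 intronic element, compound-treated 24 h at 37 °C. LiveBLAzer FRET B/G read: 460 nm normalized to potassium clavulanate vs DMSO; 535 nm FRET as viability; concentration-effect curves classified.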

[9] = qHTS assay for small molecule agonists of the antioxidant response element (ARE) signaling pathway (AID 651741; active means well fitted activation curve with a large enough effect in the signal ratio; the % refers to the signal ratio; further: potency means the concentration at half of the fitted maximal effect; on activation: % of control where 0% means no effect)
How it was run: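 Compounds in DMSO are pinned onto HepG2 ARE-bla cells (2,000/well) that were preincubated 5 h; plates stay 16 h at 37 C, then beta-lactamase activity is detected with LiveBLAzer B/G substrate by fluorescence.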

[10] = qHTS assay for small molecule activators of the p53 signaling pathway (AID 651743; active means well fitted activation curve with a large enough effect in the signal ratio, not every such curve was filed as active; the % refers to the signal ratio; further: potency means the concentration at half of the fitted maximal effect; on activation: series mostly up to about 92 µM; % of control where 0% means no effect); conditions: HCT-116 p53RE-bla, beta-lactamase FRET ratio, 16 h; activation: stronger effect = higher value
How it was run: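 Cell-based beta-lactamase reporter (p53 response elements, HCT-116 background). After a 5-hour preincubation, cells received compound for 16 hours at 37 C; substrate development ran 2 hours at room temperature.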

[11] = qHTS assay for small molecule activators of the nuclear factor-kappa B (NF-kB) signaling pathway (AID 651749; active means well fitted activation curve with a large enough effect in the signal ratio; the % refers to the signal ratio; further: series mostly up to about 77 µM; % of control where 0% means no effect); conditions: NF-kB-bla ME-180 cells, beta-lactamase FRET ratio, 16 h; stronger effect = higher value
How it was run: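 Screening used 2,000 ME-180 reporter cells per well exposed to pinned compound (23 nL) or DMSO; after 16 hr at 37C, beta-lactamase expression under NF-kB control was assessed through FRET.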

[12] = qHTS assay for small molecule disruptors of the mitochondrial membrane potential - 1 hr assay (AID 651754; calls by dose curve; further: nearly all actives have a fitted effect of over 35% in size; further: potency means the concentration at half of the fitted maximal effect)
How it was run: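 HepG2, 2,000 cells/well, overnight attachment; cpd or DMSO 1 hr, 37C/5% CO2; Mito-MPS dye 30 min, 37C; fluorescence monomer (490/535) and aggregate (540/590).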

[13] = qHTS assay for small molecule disruptors of the mitochondrial membrane potential - 5 hr assay (AID 651755; calls by dose curve; further: nearly all actives have a fitted effect of over 40% in size; further: potency means the concentration at half of the fitted maximal effect)
How it was run: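 HepG2 cells, attached overnight at 37C, were exposed to compound or DMSO for 5 hr at 37C, 5% CO2. Mito-MPS dye was then added for 30 min, and fluorescence read at 490/535 nm (monomers) and 540/590 nm (aggregates).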

CSc1ccccc1N1CCN(CCCCCC(=O)NC2CCCc3ccccc32)CC1 (stereo not drawn)
inactive: Potency [1] | Potency [2] | outcome [3] | outcome [4] | Potency [5]

CN1[C@@H]2CC[C@H]1CC(OC(=O)C(CO)c1ccccc1)C2 (stereo partly drawn)
inactive: Potency [6] | Potency [7] | Potency [8] | Potency [9]

CC(N)C(=O)OC(C)(C)Cc1ccc(Cl)cc1 (stereo not drawn)
inactive: Potency [6] | Potency [7] | Potency [8] | Potency [1] | outcome [3] | outcome [4] | Potency [5]

CCCC(=O)OC[C@@H](OC(=O)CCC)[C@@H](OC(=O)CCC)[C@H](Cn1c2nc(=O)[nH]c(=O)c-2nc2cc(C)c(C)cc21)OC(=O)CCC
active: Potency [7] 14.4 µM

COC(=O)C1=C(C)NC(C)=C(C(=O)OCC(C)C)C1c1ccccc1[N+](=O)[O-] (stereo not drawn)
active: Potency [7] 32.2 µM
inactive: Potency [8]

C=CCCCCCCCCC(=O)O
inactive: Potency [6] | Potency [7] | activation [10] -2.56% | activation [11] -1.28%

CN1[C@@H]2CC[C@H]1CC(OC(c1ccccc1)c1ccccc1)C2 (stereo partly drawn)
inactive: Potency [7] | Potency [8]

C=CC(C)=C[C@@]1(C)SC(=O)C(C)=C1O
inactive: Potency [1] | Potency [2] | outcome [3] | outcome [4] | Potency [5]

O=c1[nH]c2ccccc2n1CCCN1CCN(C(c2ccccc2)c2ccccc2)CC1
active: Potency [7] 8.09 µM

Nc1ccc(O)c(C(=O)O)c1
inactive: Potency [6] | Potency [7] | Potency [9] | activation [10] 0.238% and -1.06% | activation [11] -0.163% and 0.962%

CCCCCCCCCCCCCCCC(=O)OC(C)C
inactive: Potency [6] | Potency [7] | Potency [8] | activation [10] -1.99% | activation [11] 0.837%

Cc1nc2ccccc2n1Cc1ccc(Cl)cc1
inactive: Potency [7]

N=c1ccn2c(n1)O[C@H]1[C@H](O)[C@@H](CO)O[C@H]12
inactive: Potency [6] | Potency [1] | Potency [2] | outcome [3] | outcome [4] | Potency [5]
active: Potency [7] 14.4 µM | Potency [8] 14.1 µM

Cc1ccccc1CNc1ncnc2c1ncn2C1OC(CO)C(O)C1O (stereo not drawn)
inactive: Potency [6] | Potency [7] | Potency [8] | outcome [3] | outcome [4] | Potency [5]

CCC1C(=O)OCC1Cc1cncn1C (stereo not drawn)
inactive: Potency [6] | Potency [7] | Potency [8] | Potency [1] | Potency [2] | outcome [3] | outcome [4] | Potency [5]

CC(=O)[C@]1(O)Cc2c(O)c3c(c(O)c2[C@@H](O[C@H]2C[C@H](N)[C@H](O)[C@H](C)O2)C1)C(=O)c1c(O)cccc1C3=O
active: Potency [8] 0.398 µM
inactive: Potency [6]

O=C(O)c1cc(O)c(O)c(O)c1
inactive: Potency [7] | Potency [8] | activation [10] -4.32% | activation [11] -0.583% | Potency [12] | Potency [13]

COc1cc(/C=C/C(=O)CC(=O)/C=C/c2ccc(O)c(OC)c2)ccc1O
inactive: Potency [6] | Potency [8]
active: Potency [7] 20.3 µM | Potency [9] 25.9 µM | Potency [10] 31.6 µM | Potency [12] 3.76 µM | Potency [13] 5.96 µM

c1ccc2sc(SSc3nc4ccccc4s3)nc2c1
active: Potency [9] 26.6 µM
inactive: Potency [6] | Potency [7] | activation [10] 1.84% and -0.504% | activation [11] 3.06% and 1.84%

O=C(CCN1CCN(CCO)CC1)N1c2ccccc2Sc2ccc(C(F)(F)F)cc21
inactive: Potency [6] | Potency [8]

CCCOC(=O)c1ccc(O)cc1
inactive: Potency [6] | Potency [7] | Potency [8] | activation [10] -1.88% and -2.94% and -1.35%

NC[C@@H]1O[C@H](C23CC4CC(CC(C4)C2)C3)Cc2c1ccc(O)c2O
inactive: Potency [1] | Potency [2] | outcome [3] | outcome [4]

C#C[C@]1(O)CC[C@H]2[C@@H]3CCc4cc(O)ccc4[C@H]3CC[C@@]21C
active: Potency [7] 12.8 µM
inactive: Potency [6] | Potency [8] | activation [10] 11.3% and 11.7% | activation [11] 2.58% and -0.453% | Potency [12] | Potency [13]

CN1C2CCC1CC(OC(=O)C(O)c1ccccc1)C2 (stereo not drawn)
inactive: Potency [1] | Potency [2] | outcome [3] | outcome [4]

CN(C)c1ccc(C(=C2C=CC(=[N+](C)C)C=C2)c2ccccc2)cc1
active: Potency [8] 3.98 µM | Potency [12] 0.75 µM | Potency [13] 0.841 µM
inactive: Potency [7]

Nc1cc(-c2ccncc2)c[nH]c1=O
inactive: Potency [6] | Potency [7] | Potency [8] | Potency [9] | activation [10] -0.79% | activation [11] -2.44%

CCCCCCCCCCCCCCCCCC(=O)O
inactive: Potency [6] | Potency [7] | Potency [8] | Potency [9] | activation [10] 2.31% and -5.31% and -1.74% | activation [11] -1.37% and -0.0787% | Potency [12] | Potency [13]
